Experimental data: PubChem BioAssay (NCATS)
Where “and” joins values, the source holds several entries; their conditions need not be identical. Equal values may be shown once. Results filed as inconclusive are left out. Values without a mark were called inactive. Calls follow the shape of the dose curve; as a rule, active = well fitted inhibition curve with a large enough effect; inconclusive = small, poorly fitted or top-dose-only effect; inactive = flat fitted curve, though single readings scatter.

Test: Drug repurposing screens with cells derived from glioblastoma tumor samples (AID 1345199); also: nearly all actives have a fitted effect of over 40% in size
Details: GBM patient neurospheres viability, ATP luminescence, 48 h; at 46 µM (top of the series); tumour line A
Outline: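 Primary testing used CD133+ neurospheres from four GBM patients, seven concentrations, 48 h exposure and ATP-based viability; confirmation added three slower-growing patient lines.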
% is scaled to controls: 0 for no effect and ±100 for the full control effect.

SMILES | activity, negative = cell killing [%]
CC1(C)S[C@@H]2[C@H](NC(=O)C(C(=O)O)c3ccsc3)C(=O)N2[C@H]1C(=O)O (stereo partly specified) | 0.915
CC1=C(/C=C/C(C)=C/C=C/C(C)=C/C=C/C=C(C)/C=C/C=C(C)/C=C/C2=C(C)CCCC2(C)C)C(C)(C)CCC1 | -34.5
Nc1ccn([C@H]2CS[C@@H](CO)O2)c(=O)n1 | -14.1
O=C(O)CN(CCN(CC(=O)O)CC(=O)O)CC(=O)O | -14.7
CCOC(C)=O | -18.3
CCCC(=O)O[C@]1(C(=O)COC(C)=O)CC[C@H]2[C@@H]3C[C@H](F)C4=CC(=O)C=C[C@]4(C)[C@@]3(F)[C@@H](O)C[C@@]21C | -29.1
O=S(=O)(O)O | -0.209
Cc1c(C)c2c(c(C)c1O)CC[C@@](C)(CCC[C@H](C)CCC[C@H](C)CCCC(C)C)O2 | -28.9
C[C@]12CCC(=O)C=C1CC[C@@H]1[C@@H]2[C@@H](O)C[C@@]2(C)[C@H]1CC[C@]2(O)C(=O)COP(=O)(O)O | -14
Nc1ncnc2c1ncn2[C@@H]1O[C@H](COP(=O)(O)OP(=O)(O)OP(=O)(O)O)[C@@H](O)[C@H]1O | -1.48
C[C@@H]1[C@H](O)[C@@H](C)/C=C/C=C\C=C\C=C\C=C\C=C\C=C\[C@H](O[C@@H]2O[C@H](C)[C@@H](O)[C@H](N)[C@@H]2O)C[C@@H]2O[C@](O)(C[C@@H](O)C[C@@H](O)[C@H](O)CC[C@@H](O)C[C@@H](O)CC(=O)O[C@H]1C)C[C@H](O)[C@H]2C(=O)O (stereo in doubt) | -13.6
CCCCCCCC(=O)O | -22.2
CC1=CCC(C(C)(C)O)CC1 (stereo unspecified) | -13.1
CC(O)CO (stereo unspecified) | -19.9
CC1(C)S[C@@H]2[C@H](NC(=O)Cc3ccccc3)C(=O)N2[C@H]1C(=O)O | -18.5
CC(=O)OCC(=O)[C@@]1(O)CC[C@H]2[C@@H]3C[C@H](C)C4=CC(=O)C=C[C@]4(C)[C@H]3[C@@H](O)C[C@@]21C | -15.4
IC(I)I | -9.65
C/C1=C2N=C(/C=C3N=C(/C(C)=C4\[N-][C@@](C)([C@@H]5N=C1[C@](C)(CCC(=O)NCC(C)OP(=O)(O)O[C@H]1[C@@H](O)[C@@H](n6cnc7cc(C)c(C)cc76)O[C@@H]1CO)[C@H]5CC(N)=O)[C@@](C)(CC(N)=O)[C@@H]4CCC(N)=O)[C@@](C)(CC(N)=O)[C@@H]\3CCC(N)=O)C(C)(C)[C@@H]/2CCC(N)=O.CC(=O)O.[Co] (stereo partly specified) | -29
OCCO[C@@H]1[C@@H](O)[C@H](O)[C@@H](CO)O[C@@H]1O | -14.9
O=C(O)CCC(=O)C(=O)O | -23.8
CN1C(=O)CN2CCc3ccccc3C2c2cc(Cl)ccc21 (stereo unspecified) | -22.5

Same assay, conditions: GBM patient neurospheres viability, ATP luminescence, 48 h; at 46.1 µM (top of the series); tumour line C

SMILES | activity, negative = cell killing
CC1(C)S[C@@H]2[C@H](NC(=O)C(C(=O)O)c3ccsc3)C(=O)N2[C@H]1C(=O)O (stereo partly specified) | -15.8%
CC1=C(/C=C/C(C)=C/C=C/C(C)=C/C=C/C=C(C)/C=C/C=C(C)/C=C/C2=C(C)CCCC2(C)C)C(C)(C)CCC1 | 5.35%
Nc1ccn([C@H]2CS[C@@H](CO)O2)c(=O)n1 | 0.221%
O=C(O)CN(CCN(CC(=O)O)CC(=O)O)CC(=O)O | -16.4%
CCOC(C)=O | 2.8%
CCCC(=O)O[C@]1(C(=O)COC(C)=O)CC[C@H]2[C@@H]3C[C@H](F)C4=CC(=O)C=C[C@]4(C)[C@@]3(F)[C@@H](O)C[C@@]21C | -14.3%
O=S(=O)(O)O | -1.26%
Cc1c(C)c2c(c(C)c1O)CC[C@@](C)(CCC[C@H](C)CCC[C@H](C)CCCC(C)C)O2 | -17.8% and 12.9%
C[C@]12CCC(=O)C=C1CC[C@@H]1[C@@H]2[C@@H](O)C[C@@]2(C)[C@H]1CC[C@]2(O)C(=O)COP(=O)(O)O | -20.1%
Nc1ncnc2c1ncn2[C@@H]1O[C@H](COP(=O)(O)OP(=O)(O)OP(=O)(O)O)[C@@H](O)[C@H]1O | 38.9%
C[C@@H]1[C@H](O)[C@@H](C)/C=C/C=C\C=C\C=C\C=C\C=C\C=C\[C@H](O[C@@H]2O[C@H](C)[C@@H](O)[C@H](N)[C@@H]2O)C[C@@H]2O[C@](O)(C[C@@H](O)C[C@@H](O)[C@H](O)CC[C@@H](O)C[C@@H](O)CC(=O)O[C@H]1C)C[C@H](O)[C@H]2C(=O)O (stereo in doubt) | -5.87%
CCCCCCCC(=O)O | -13.3%
CC1=CCC(C(C)(C)O)CC1 (stereo unspecified) | -3.81%
CC(O)CO (stereo unspecified) | -8.89%
CC1(C)S[C@@H]2[C@H](NC(=O)Cc3ccccc3)C(=O)N2[C@H]1C(=O)O | -5.88%
CC(=O)OCC(=O)[C@@]1(O)CC[C@H]2[C@@H]3C[C@H](C)C4=CC(=O)C=C[C@]4(C)[C@H]3[C@@H](O)C[C@@]21C | 1.15%
IC(I)I | 2.5%
CC(NNC(=O)c1ccccc1)c1ccccc1 (stereo unspecified) | -40.2%
CCCCC(C)(O)C/C=C/[C@H]1[C@H](O)CC(=O)[C@@H]1CCCCCCC(=O)OC (stereo partly specified) | 7.24%
CCOC(=O)C1=C(C)NC(C)=C(C(=O)OCC)C1c1ccccc1C=CC(=O)OC(C)(C)C | 2.25%
OCCO[C@@H]1[C@@H](O)[C@H](O)[C@@H](CO)O[C@@H]1O | -19.4%
COC(=O)[C@H]1[C@H]2C[C@@H]3c4[nH]c5ccccc5c4CCN3C[C@H]2C[C@@H](OC(=O)c2cc(OC)c(OC)c(OC)c2)[C@@H]1OC | -12.2%
O=C(O)CCC(=O)C(=O)O | 3.09%
COc1ccc(C[C@@H](C)NC[C@H](O)c2ccc(O)c(NC=O)c2)cc1 | -20.1%
CN1C(=O)CN2CCc3ccccc3C2c2cc(Cl)ccc21 (stereo unspecified) | -33.9%
